# Mcl1 Bid PPI – disrupts binding of human Mcl-1 to Bid peptide | TR-FRET Mcl-1/Bid-Dy647 peptide binding, 1536-well | inhibition, % at 21.7 µM | actives 0.97% (n = 220,000);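 active = compounds that cut the binding signal by more than half at the single screening dose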;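 note: His-tagged Mcl-1 with europium anti-His antibody binding Bid BH3 peptide; 0% = Mcl-1 plus peptide wells and 100% = peptide-only wells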
# GLD-1 RNA inh – GLD-1-TGE RNA interaction inhibition (C. elegans) | Q17339 | purified GLD-1 + fluorescein TGE RNA, fluorescence polarization | inhibition, % at 5.96 µM | actives 0.44% (n = 320,000) | AID 2280;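 active = percent inhibition above a per-plate cutoff, the plate mean of test compounds plus 3 SD, cut at about 30% in these data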;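 note: 0% = DMSO wells with GLD-1 and probe and 100% = wells lacking GLD-1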
# MCL1-BIM inh – MCL1-BIM-BH3 interaction inhibition (human); AID 2057; actives 0.68% (n = 320,000); inhibition, % at 10.9 µM; GST-MCL1 / FITC-Bim-BH3 fluorescence polarization;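 active = inhibition above the mean inhibition of all tested compounds plus 3 SD, set per campaign, cut at about 40% in these data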;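 note: 0% = DMSO wells and 100% = unlabeled Bim-BH3 peptide control; higher means more loss of mP so more displacement of Bim peptide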
# Mcl-1 Bim block – human Bim-Mcl-1 interaction inhibition. Q07820. Bead-based flow cytometry, Bim peptide-Mcl-1 binding. inhibition, % at 10 µM. actives 0.1% (n = 190,000). AID 1009; in the data active = inhibition above about 40%;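 note: 0% = no compound tracer wells and 100% = peptide blocker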
# Mcl1-Noxa inh – disrupts binding of human Mcl-1 to Noxa peptide; Q07820; TR-FRET Mcl-1/Noxa peptide binding, 2 h; inhibition, % at 21.7 µM; actives 1.5% (n = 220,000); AID 1022;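 active = compounds that cut the protein-peptide binding signal by more than 50% relative to plate controls in a single-dose test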;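 note: His-tagged Mcl-1 with rhodamine Noxa BH3 peptide and terbium anti-His antibody; 0% = Mcl-1 plus Noxa peptide wells and 100% = peptide-only wells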
# Bcl-xL primary – inhibitors of human Bcl-xL; inhibition, % at 10.9 µM; GST-Bcl-xL / FITC-Bim BH3 peptide fluorescence polarization; actives 0.7% (n = 320,000);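 active = inhibition above the mean of all tested compounds plus 3 SD, cutoff set per campaign, cut at about 30% in these data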;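 note: 0% = DMSO wells and 100% = unlabeled Bim-BH3 peptide competitor; inhibitors lower millipolarization by displacing the labeled peptide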
# Target sequence (Q07817 whole entry, looked up): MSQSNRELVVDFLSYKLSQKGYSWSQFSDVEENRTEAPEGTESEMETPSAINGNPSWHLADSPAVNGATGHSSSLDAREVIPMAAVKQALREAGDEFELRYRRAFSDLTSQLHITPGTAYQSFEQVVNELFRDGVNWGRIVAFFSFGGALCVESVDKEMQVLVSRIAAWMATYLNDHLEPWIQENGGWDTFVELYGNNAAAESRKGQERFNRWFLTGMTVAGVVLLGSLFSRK
# * marks the source's active call; other numbers are inactive results; x = no result given. Most compounds without a hit are left out; they make up all but 2.3% or so of the library.
SMILES,Mcl1 Bid PPI,GLD-1 RNA inh,MCL1-BIM inh,Mcl-1 Bim block,Mcl1-Noxa inh,Bcl-xL primary
O=C(Cc1ccccc1F)NCC1(N2CCOCC2)CCCCC1,-11,-8,4,x,60*,4
COc1ccc(OC)c(NC(=O)CSc2nc3ccccc3c(=O)n2CC2CCCO2)c1 (stereo unspecified),x,7,7,x,x,2
CC1CCCN(CCCNC(=O)C2CCCN(c3ncnc4c3nc3n4CCCCC3)C2)C1 (stereo unspecified),x,-2,9,x,x,5
CCn1nc(C)cc1C(=O)N1CCCC(N2CCN(Cc3ccc4c(c3)OCO4)CC2)C1 (stereo unspecified),x,-2,5,x,x,8
Cc1cc(O)c(C=O)c2c1C(=O)Oc1c(CO)c(O)c3c(c1O2)C(O)OC3=O (stereo unspecified),40,14,103*,1,53*,48*
O=C(O)c1ccc(NS(=O)(=O)c2ccc3c(c2)C2C=CCC2C(c2ccccc2F)N3)cc1 (stereo unspecified),4,x,x,-1,93*,x
O=C1S/C(=C\C=C\c2ccco2)C(=O)N1c1ccccc1,-17,8,13,-5,21,5
COc1ccc(N2CCC(CNC(=O)Nc3ccc(C)c(C)c3)C2)cc1 (stereo unspecified),3,2,9,-4,101*,11
COc1ccc(NC(=S)Nc2ccc3nccnc3c2)cc1,-53,15,7,-1,52*,13
CCOC(=O)C1CCN(C(=O)c2ccc(S(=O)(=O)Nc3ccccc3OC)cc2)CC1,x,1,10,x,x,0
CCc1nc(SCC(=O)NC2CCCC2)c2c(=O)n(C)c(=O)n(C)c2n1,x,5,-1,x,x,3
Cc1ccccc1C(=O)Nc1ccc(N2CCCC2)cc1,-56,6,7,1,33,15
Cc1ccc2[nH]c(=O)c(C(c3nnnn3CC3CCCO3)N3CCc4ccccc4C3)cc2c1 (stereo unspecified),-62,4,25,3,12,26
COc1ccccc1N1CCN(S(=O)(=O)c2c(C(=O)N3CCOCC3)c(C)n(C)c2C)CC1,x,-1,2,x,x,0
COC(=O)C1=C(C)N(Cc2ccccc2)C(=NCC(C)C)N[C@H]1c1ccccc1,x,31*,31,x,x,44*
CC(C)CCn1c(COc2ccccc2)nn(CCC#N)c1=S,x,0,-1,x,x,-1
CCN(CC(=O)NCc1cccs1)C(=O)c1ccc(S(=O)(=O)Nc2ccccc2C)cc1,x,0,-4,x,x,1
C=CCc1c(C)nc(SCCC)[nH]c1=O,3,1,-4,-3,98*,3
Cc1cccc(N=C2NC(=O)/C(=C/c3cccn3C)S2)c1C,-105,-30,-32,x,30,-24
CCCSc1cc(NCCOC(=O)CCC)c([N+](=O)[O-])c2nonc12,-10,7,4,0,8,7
CC1CCc2nc3ccc(S(=O)(=O)N4CCC(C(=O)O)CC4)cc3c(C(=O)O)c2C1 (stereo unspecified),x,9,13,x,x,10
COc1ccc(NC(=O)CSc2nnc(-c3cccs3)n2N)cc1S(N)(=O)=O,x,4,x,x,x,x
COc1ccc2[nH]c3c(c2c1)CCn1c-3nc2sc(C(=O)Nc3ccccc3)c(C)c2c1=O,75*,x,x,0,54*,x
COc1ccccc1NC(=O)c1cc2cc(Br)ccc2cc1O,-34,9,17,x,88*,3
COc1ccccc1N1CC(C(=O)Nc2nnc(SCC(=O)N3CCOCC3)s2)CC1=O (stereo unspecified),x,1,11,x,x,5
CCC1c2ccc(C)n2CCN1C(=O)Nc1ccc(F)cc1 (stereo unspecified),-13,24,42*,-5,4,45*
CC(=O)Nc1ccc2[nH]c3ccccc3c2c1,-28,-5,3,-1,-18,5
Cn1c(O)c(C2=c3ccccc3=NC2=O)[nH]c1=S,-39,3,26,2,23,12
CCOC(=O)c1sc(NC(=O)Nc2ccc(Cl)cc2)cc1C,7,12,-5,2,100*,-2
